Assay [1] is described as follows: qHTS assay for small molecules that induce genotoxicity in human embryonic kidney cells expressing luciferase-tagged ATAD5 (AID 651632). Note: nearly all actives have a fitted effect of over 15% in size. Note: potency is the fitted concentration of half-maximal effect. In a few lines:
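ATAD5-luc HEK293T, 2,000 cells/well; cpd or DMSO pin-transferred; 16 hr, 37C/5% CO2; Amplite 30 min RT; luminescence.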

The nature of assay [2]: qHTS assay for small molecule agonists of the p53 signaling pathway - cell viability (AID 651633; calls by dose curve;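 note: p53RE-bla HCT reporter cells with a stable beta-lactamase p53 reporter; series mostly up to about 83 µM; nearly all actives have a fitted effect of over 30% in size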). In a few lines: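 p53RE-bla cells, seeded at 4,000 per well and rested 5 h at 37 C/5% CO2, received compounds in DMSO for 16 h at 37 C. CellTiter-Glo was then added, and luminescence was read after 30 min at room temperature to gauge cytotoxicity.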
Assay [3] in a line: qHTS assay for small molecule disruptors of the mitochondrial membrane potential - cell viability (AID 720634; calls by dose curve;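 note: human HepG2 liver cancer cells; series mostly up to about 83 µM; nearly all actives have a fitted effect of over 20% in size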). The gist of the method: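 Cells: HepG2, 2,000/well, attached overnight. Compound 1 hr, 37 C/5% CO2. +m-MPI dye, +CellTiter-Glo 30 min RT. Readout: luminescence (ATP).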
Assay [4] in a line: qHTS assay for small molecule disruptors of the mitochondrial membrane potential (AID 720635). Note: potency is the fitted concentration of half-maximal effect. In a few lines:
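HepG2 cells (2,000/well) attached overnight at 37C, then took compound for 1 hr at 37C, 5% CO2. Mito-MPS dye was added for 30 min; fluorescence was read at 490/535 nm (monomers) and 540/590 nm (aggregates).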

Assay [5] can be described thus: qHTS assay to test for compound auto fluorescence at 590 nm (red) in HepG2 cells (AID 720674). In a few lines: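 Compound auto-fluorescence is scored relative to Rose Bengal sodium, measured at 540/590 nm in live HepG2 cultures after 1 hr compound contact (37 C, 5% CO2).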
A short description of assay [6]: qHTS assay to test for compound auto fluorescence at 535 nm (green) in HepG2 cells (AID 720675).
A short description of assay [7]: qHTS assay to test for compound auto fluorescence at 460 nm (blue) in HEK293 cells (AID 720678). The gist of the method:
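Auto fluorescence in the blue band was quantified as triamterene equivalency. HEK293 cells were seeded at 2,000/well, dosed after a 4-5 hr attachment, and kept overnight at 37C before the 405/460 nm reading.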

Assay [8] in a line: qHTS assay to test for compound auto fluorescence at 590 nm (red) in HEK293 cells (AID 720679). In a few lines: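 Autofluorescence equivalency to Rose Bengal sodium, 540/590nm, in HEK293 cells exposed overnight to 23 nL compound per well.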
Assay [9] is described as follows: qHTS assay for small molecules that induce genotoxicity in human embryonic kidney cells expressing luciferase-tagged ATAD5 - cell viability (AID 651634; calls by dose curve; note: nearly all actives have a fitted effect of over 25% in size). The gist of the method:
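Fluorescence from CellTiter-Fluor, reporting protease activity within live cells, served as the viability read-out. HEK293T cells carrying luciferase-tagged ATAD5 had been treated with compound for 15.5 hr at 37C.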

Assay [10] can be described thus: qHTS assay for small molecule agonists of the p53 signaling pathway (AID 651631; calls by dose curve; note: nearly all actives have a fitted effect of over 15% in size). The gist of the method:
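HCT-116 cells carrying a beta-lactamase reporter under p53 response elements were dosed with compound for 16 h at 37 °C. LiveBLAzer B/G FRET substrate was then added for 2 h at room temperature, and fluorescence intensity was read to detect pathway agonism.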

A number with no mark means an inactive call. Inconclusive results are not listed. Calls of active or inactive are those of the source. Unless noted, calls come from the whole dose curve; as a rule, active = well fitted curve in the direction sought with a large enough effect in the repeat runs; inconclusive = weak or mixed curves; inactive = no such curve, though single readings can be large; an effect the other way counts as inactive or inconclusive.

Turning to `C/C(=N\O)c1ccc(OCC(=O)N2CCCCC2)cc1`, the Potency in [1] is 23.7 µM (active). Moreover, the result in assay [2], in assay [3], in assay [5], in assay [6], in assay [7] and in assay [8] was inactive. The Potency entry in [4] is “inactive”.

As for `C[Si](C)(C)O[Si](O)(O)O`, the Potency result in assay [1] was “inactive”. For the same compound, the call in assay [2], in assay [9], in assay [5], in assay [6], in [7] and in assay [8] was inactive.

As for `CCOC(=O)CC`, the Potency result in assay [10], in [1] and in [4] was “inactive” each time. Moreover, the result in assay [5], in assay [6], in assay [7] and in [8] was inactive.

With `CCCCCC(CC)OC(=O)CCCOc1ccc(Cl)cc1Cl` (configuration not stated), the Potency result in assay [1] and in [4] was “inactive” in each case. Further, the result in [2], in assay [9], in assay [3], in assay [5], in assay [6] and in [7] was inactive. Besides, the compound was classed as inactive in assay [8].

In the case of `N#CC1(N)CCCCC1`, in assay [1], the Potency result is “inactive”. Also, the compound was called inactive in assay [2], in assay [9], in [5], in assay [6], in [7] and in assay [8].

`CC(=O)c1ccc2ccc3ccccc3c2c1`: in assay [1], the Potency entry is “inactive”. Besides, the compound was called inactive in [2], in assay [9], in [3], in assay [5], in assay [6] and in [7]. Moreover, the compound was classed as inactive in assay [8]. Besides, the Potency in assay [4] was 30.5 µM (active).

For the compound `CC[C@@]1(c2ccccc2)NC(=O)N(C)C1=O`, the Potency result in assay [1] is “inactive”. The compound was called inactive in assay [2], in assay [9], in [3], in [5], in assay [6] and in assay [7]. Moreover, in [8], the outcome was inactive.

Regarding `BrCCOc1ccccc1`, in assay [1], the Potency entry was “inactive”. Moreover, the call in assay [2], in [9], in assay [3], in [5], in assay [6] and in assay [7] was inactive. Also, the compound was classed as inactive in assay [8].

Regarding `NC[C@H]1O[C@H](O[C@H]2[C@H](O)[C@@H](O[C@H]3O[C@H](CO)[C@@H](O)[C@H](N)[C@H]3O)[C@H](N)C[C@@H]2N)[C@H](N)[C@@H](O)[C@@H]1O`, the Potency entry in assay [10], in [1] and in assay [4] was “inactive” in each case. In addition, the compound was classed as inactive in [3], in assay [5], in assay [6] and in [8].

As to `CCCCNCC`, the Potency result in [1] and in assay [4] was “inactive” in each case. Besides, the call in assay [2], in assay [9], in assay [3], in assay [5], in assay [6] and in [7] was inactive. Moreover, the outcome in assay [8] was inactive.

In the case of `O=C(CCBr)N1CCN(C(=O)CCBr)CC1`, the Potency result in assay [1] was “inactive”. Further, the compound was classed as inactive in [2], in assay [9], in assay [3], in [5], in assay [6] and in assay [7]. The compound was classed as inactive in [8].

Regarding `CCCCCCCCCCCCCCBr`, the Potency entry in assay [1] and in assay [4] was “inactive” each time. In addition, the outcome in [2], in assay [9], in [3], in [5], in assay [6] and in assay [7] was inactive. Also, the compound was classed as inactive in assay [8].

Consider `Cc1ccc(Br)cc1`, for which, in assay [1], the Potency result was “inactive”. Further, the compound was called inactive in assay [2], in assay [9], in assay [5], in [6], in [7] and in assay [8].

As to `N#Cc1ccccc1C#N`, the Potency result in assay [1] and in assay [4] was “inactive” throughout. Further, the call in assay [2], in assay [9], in assay [3], in assay [5], in assay [6] and in [7] was inactive. Further, the outcome in assay [8] was inactive.

Regarding `CC(C)(C)c1ccc(N)cc1`, the Potency entry in [1] and in assay [4] was “inactive” throughout. Besides, the compound was classed as inactive in assay [2], in [9], in assay [3], in assay [5], in assay [6] and in assay [7]. In addition, the outcome in assay [8] was inactive.

On to `CC(C)(C)C(=O)NCCCC(=O)O`, for which the Potency entry in [10] and in [1] was “inactive” throughout. The compound was classed as inactive in assay [9], in assay [5], in assay [6], in assay [7] and in [8].

On to `CC(=O)SCC(CC(=O)c1ccc(C)cc1)C(=O)O` (configuration not stated), for which the Potency entry in [1] and in [4] was “inactive” each time. Besides, the outcome in assay [2], in assay [9], in assay [3], in assay [5], in assay [6] and in [7] was inactive. The outcome in assay [8] was inactive.

For the compound `Cc1cc(O)c(Cl)cc1C`, the Potency result in assay [10] and in [1] was “inactive” throughout. Besides, the result in [9], in [5], in assay [6], in assay [7] and in [8] was inactive.

Regarding `C=CCON/C(CCC)=C1\C(=O)CC(C)(C)C(C(=O)OC)=C1O`, the Potency result in [1] is “inactive”. Further, the compound was classed as inactive in assay [2], in [9], in assay [3], in [5], in assay [6] and in [8].

Consider `CC(=O)OC1CCC(C(C)(C)C)CC1` (configuration not stated), for which the Potency entry in assay [10] and in assay [1] was “inactive” in each case. Further, the call in assay [3], in assay [5], in [6], in [7] and in assay [8] was inactive.

`COCc1nnc(-c2ccc[n+]([O-])c2)n1-c1c(Cl)c(Cl)cc2[nH]c(=O)c(=O)[nH]c12`: the Potency result in [1] and in [4] was “inactive” in each case. Also, the result in [2], in assay [9], in assay [3], in assay [5], in assay [6] and in assay [7] was inactive. Moreover, the compound was called inactive in assay [8].

Source of the values: PubChem BioAssay (Tox21).
